High-throughput results: PubChem BioAssay, National Center for Advancing Translational Sciences (NCATS)
A selection: hits, their analogues and other compounds. The true share with any hit is near 7.4%.
ELG1 genotoxic: induces genotoxicity in HEK293T cells with luciferase-tagged ELG1; Potency, µM (titrated, usually from 46 µM), most hits filed as activators; HEK293T ELG1-luciferase reporter, luminescence, 16 h; 330,000 compounds, 1.3% hits; also: nearly all actives have a fitted effect of over 60% in size
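ELG1-luciferase HEK293T cells, 2,000/well; compound pinned in; 16 hr, 37 °C, 5% CO2; ONE-Glo, 30 min RT; luminescence on CCD imager.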
Rab9 prom act: activators of Rab9 promoter | Huh7 Rab9 promoter-luciferase reporter, luminescence, 24 h | Potency, µM (top dose mostly 9.22 µM), hits mostly activators | 320,000 compounds, 2.8% hits; also: nearly all actives have a fitted effect of over 60% in size
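Using Huh7 cells stably transfected with Rab9 promoter–luciferase, compounds were incubated 24 h at 37 °C, 5% CO2; luciferase luminescence was read 10 min after reagent addition.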
SMN2 splice enh: increases expression of the SMN2 splice variant | HEK293 SMN2-luciferase splicing reporter, luminescence, 30-36 h | Potency, µM (doses to about 46.1 µM), usual class: activators | 210,000 compounds, 2.8% hits | AID 1458; also: nearly all actives have a fitted effect of over 55% in size
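qHTS luciferase splicing reporter: luminescence rises when SMN2 exon 7 is included in transfected HEK293 cells. Compound exposure lasted 30-36 h at 37C, with 4.5 mM final sodium butyrate as control, followed by a ONE-Glo read.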
FLuc counter: counter-screen for miR-21 project: firefly luciferase inhibitors or activators; purified FLuc, Km substrates, luminescence inhibition; Potency, µM (titrated, usually from 57.5 µM), actives largely listed as inhibitors; 360,000 compounds, 6.9% hits; also: nearly all actives have a fitted effect of over 55% in size
Target sequence (P08659 whole entry, looked up): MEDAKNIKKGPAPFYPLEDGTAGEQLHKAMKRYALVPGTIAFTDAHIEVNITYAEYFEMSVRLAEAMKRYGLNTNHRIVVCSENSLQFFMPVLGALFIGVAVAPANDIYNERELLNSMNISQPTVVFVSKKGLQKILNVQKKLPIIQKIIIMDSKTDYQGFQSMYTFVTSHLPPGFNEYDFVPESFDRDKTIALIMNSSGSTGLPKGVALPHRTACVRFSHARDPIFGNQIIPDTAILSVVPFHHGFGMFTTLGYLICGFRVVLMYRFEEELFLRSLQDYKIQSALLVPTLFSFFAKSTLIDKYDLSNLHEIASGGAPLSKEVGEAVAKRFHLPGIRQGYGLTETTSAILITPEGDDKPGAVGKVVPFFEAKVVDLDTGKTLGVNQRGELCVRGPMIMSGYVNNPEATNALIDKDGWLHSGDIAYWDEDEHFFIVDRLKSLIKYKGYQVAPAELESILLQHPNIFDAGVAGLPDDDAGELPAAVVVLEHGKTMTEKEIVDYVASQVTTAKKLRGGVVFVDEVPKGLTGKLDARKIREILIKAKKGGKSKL
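Purified P. pyralis luciferase (10nM final) with 10uM D-luciferin and 10uM ATP (Km levels) in 50mM Tris acetate pH 7.5, 10mM Mg acetate, 0.01% Tween-20, 0.05% BSA; qHTS 6-point titration, ~60 µM downward; luminescence read.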
NPC1 prom act: NPC1 promoter activation; Huh7 NPC1 promoter luciferase reporter, 24 h; Potency, µM (titrated, usually from 9.22 µM), actives largely listed as activators; 320,000 compounds, 2.4% hits; AID 485313; also: nearly all actives have a fitted effect of over 60% in size
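Huh7 cells stably carrying NPC1 promoter–luciferase, plated in Opti-MEM with 10% FBS for 2 h, were exposed to compound in DMSO for 24 h at 37 °C; luciferase reagent was added for 10 min and luminescence read.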
Large screens that a line does not name were inactive. Calls follow the shape of the dose curve; as a rule, active = well fitted curve in the direction sought with a large enough effect; inconclusive = small, poorly fitted or top-dose-only effect, or another doubt; inactive = no such curve, though single readings can be large; an effect the other way counts as inactive or inconclusive.

COc1ccccc1Nc1nc(-c2ccc(F)cc2)c2c(n1)-c1ccccc1OC2	none (no result: ELG1 genotoxic, Rab9 prom act, SMN2 splice enh, NPC1 prom act)
CCC(=O)N1CCc2cc(S(=O)(=O)NCCC(=O)Nc3ccc(OC)c(OC)c3)ccc21	none (no result: ELG1 genotoxic, Rab9 prom act, NPC1 prom act)
CC1(C(=O)OCC(=O)Nc2ccc(C(N)=O)cc2)CC1(Cl)Cl (stereo unspecified)	none
CC(=O)/C(=C(/O)c1ccccc1)c1nc2ccccc2[nH]1	none
COc1cccc(NC(=O)NCc2ccc3c(c2)CCN3C(=O)c2ccccc2)c1	none (no result: ELG1 genotoxic, Rab9 prom act, SMN2 splice enh, NPC1 prom act)
CCn1c(SCC(=O)Nc2ccccc2F)nnc1-c1cnccn1	none (no result: SMN2 splice enh)
O=C(Nc1ccccn1)c1ccc(C(=O)c2ccccc2)cc1	ELG1 genotoxic 4.6µM, Rab9 prom act 2.5µM, FLuc counter 4.3µM, NPC1 prom act 3.5µM (no result: SMN2 splice enh)
CCOC(=O)c1c(S(=O)(=O)N2CCCC(C(=O)N3CCN(c4ccc(F)cc4)CC3)C2)c(C)n(C)c1C (stereo unspecified)	none (no result: ELG1 genotoxic, Rab9 prom act, SMN2 splice enh, NPC1 prom act)
COc1ccc(S(=O)(=O)N2CCC(C(=O)NCCC(=O)NC3CC3)CC2)cc1	none (no result: SMN2 splice enh)
O=C(O)C[C@H](NC(=O)CP(=O)(O)O)C(=O)O.[NH-][C@@H]1CCCC[C@@H]1[NH-].[Pt]	SMN2 splice enh 2.5µM (no result: ELG1 genotoxic, Rab9 prom act, FLuc counter, NPC1 prom act)
O=C(Nc1cccc(NC(=O)c2ccco2)c1)c1ccccc1	FLuc counter inconclusive (no result: SMN2 splice enh)
CCCn1c(-c2ccc[nH]c2=O)nc2cc(C)c(C)cc21	ELG1 genotoxic inconclusive, FLuc counter 13µM (no result: SMN2 splice enh)
Cc1cc2n(n1)CCCN2C(=O)Nc1ccccc1F	none (no result: ELG1 genotoxic, Rab9 prom act, SMN2 splice enh, NPC1 prom act)
O=C(CSc1n[nH]c(-c2ccccc2O)n1)N1CCOCC1	FLuc counter 19µM
O=C(NCCc1ccccc1)c1noc2c1CCc1ccccc1-2	Rab9 prom act inconclusive
Cc1cccc(OCC(=O)N2CCN(C(=O)Cc3ccccc3)CC2)c1	none
O=C(c1cccc([N+](=O)[O-])c1)N1CCOCC1	none
COC(c1ccccc1)c1nnc(CCC(=O)N(C)CCOc2ccccc2)o1 (stereo unspecified)	ELG1 genotoxic inconclusive, FLuc counter 26.9µM
CCc1nn2c(=O)cc(COc3ccc(/C=C(\C#N)C(=O)Nc4ccc(F)cc4)cc3OC)nc2s1	none (no result: ELG1 genotoxic, Rab9 prom act, NPC1 prom act)
Cc1cccc(NC(=O)Nc2ccc([N+](=O)[O-])cc2)n1	Rab9 prom act 2.2µM, NPC1 prom act inconclusive
O=C(c1ccccc1)c1cccc(NC(=O)c2ccco2)c1	ELG1 genotoxic inconclusive, Rab9 prom act 4µM, FLuc counter 27µM
Cc1ccc2nc(-c3ccc(SCC(=O)Nc4nnc(C)s4)nc3)[nH]c2c1	ELG1 genotoxic inconclusive, Rab9 prom act 2.8µM, SMN2 splice enh 14µM, FLuc counter 0.6µM, NPC1 prom act 2.5µM
CNc1oc(/C=C/c2cc(OC)c(OC)c(OC)c2)nc1C#N	none (no result: ELG1 genotoxic, Rab9 prom act, NPC1 prom act)
COc1ccc(C2Nc3ccccc3C(=O)N2c2ccc(C)cc2)cc1COc1ccccn1 (stereo unspecified)	ELG1 genotoxic inconclusive, Rab9 prom act 3.2µM, SMN2 splice enh 11µM, FLuc counter inconclusive, NPC1 prom act 3.2µM
CC1(C)CC(=O)C(N=Nc2ccc(F)cc2)=C(O)C1	ELG1 genotoxic inconclusive, FLuc counter 15µM (no result: SMN2 splice enh)
O=C(CCN1C(=O)c2ccccc2S1(=O)=O)NCc1ccccc1Cl	none (no result: SMN2 splice enh)
CCOC(=O)c1cc(-c2c(Cl)cccc2Cl)no1	none (no result: SMN2 splice enh)
COc1ccc(NC(=O)c2ccc(OCC3CCCO3)cc2)cc1OC (stereo unspecified)	FLuc counter 15µM (no result: SMN2 splice enh)
Cc1ccc2nc(-c3ccc(N4C(=O)CC(N5CCC(C(N)=O)CC5)C4=O)cc3)sc2c1 (stereo unspecified)	ELG1 genotoxic inconclusive, FLuc counter 2.7µM
Cc1nc(C(=O)NNC(=O)c2cccc(Cl)c2)c(C(F)(F)F)o1	none (no result: SMN2 splice enh)
c1csc(CSc2nnc3sc4ccccc4n23)c1	ELG1 genotoxic inconclusive, Rab9 prom act 3.2µM, SMN2 splice enh 14µM, FLuc counter 17µM, NPC1 prom act inconclusive
Brc1cc2c(cc1-c1nc3ccccc3s1)OCO2	FLuc counter 12µM (no result: SMN2 splice enh)
N/C(=N\OC(=O)Cc1cccs1)c1ccc([N+](=O)[O-])cc1	SMN2 splice enh inconclusive, FLuc counter inconclusive
COc1cccc(NC(=O)CN(C)C(=O)c2cccc(S(=O)(=O)Nc3ccccc3OC)c2)c1	none (no result: SMN2 splice enh)
O=C(Nc1cnn(C23CC4CC(CC(C4)C2)C3)c1)c1cc(-c2ccccc2)on1	none
O=C(COc1cccc(NC(=O)c2ccco2)c1)c1ccccc1	FLuc counter 17µM
Cc1nc2nc(NC(=O)c3ccco3)nn2c(C)c1Cl	ELG1 genotoxic 18µM, Rab9 prom act 3.2µM, FLuc counter inconclusive, NPC1 prom act 3.5µM (no result: SMN2 splice enh)
